# What was measured:
# [1] = tested on: MAP4K4
# [2] = tested on: MAP4K5
# [3] = tested on: MARK1
# [4] = tested on: T1, MEK1
# T1 construct: gene MAP2K1
# [5] = tested on: MYO3A
# [6] = tested on: T2, MEK2
# T2 construct: gene MAP2K2
# [7] = tested on: T3, MEK6
# T3 construct: gene MAP2K6
# [8] = tested on: T4, MINK
# T4 construct: gene MINK1
# [9] = tested on: MKNK2
# [10] = tested on: T5, MLK1
# T5 construct: gene MAP3K9
# [11] = tested on: NEK10
# [12] = tested on: T6, MRCKB
# T6 construct: gene CDC42BPB
# [13] = tested on: MST1R
# [14] = tested on: T7, MST1
# T7 construct: gene STK4
# [15] = tested on: T8, MST3
# T8 construct: gene STK24
# [16] = tested on: MST4
# [17] = tested on: MYLK4
# [18] = tested on: T9, NDR1
# T9 construct: gene STK38
# 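Also: kd values determined as follow-up on hits from a single-replicate KINOMEscan panel screen.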
structure (smiles),measurement,setting,value
COc1cccc(NC(=O)NC2CCN(c3ccnc(Nc4ccc(F)cc4)n3)C2)c1 (stereo not shown) [GSK1379721],Kd,[1],> 10 µM
same,Kd,[2],> 10 µM
COc1ccccc1CNC(=O)c1cc(C(=O)c2ccccc2C)c[nH]1 [GSK364507],Kd,[3],> 10 µM
Cc1ccc(NC(=O)Nc2cccc(Cl)c2)cc1-c1ccc(C(=O)Nc2ccncc2)cc1 [GSK1398468],Kd,[4],> 10 µM
same,Kd,[5],> 10 µM
Cc1cccc(-c2nc(Nc3cccc(C(N)=O)c3)c3ccccc3n2)n1 [GW876019],Kd,[4],> 10 µM
Fc1cc(Cl)ccc1Nc1ccnc2cc(-c3ccc(CN4CCCCC4)o3)ccc12 [GW560116],Kd,[6],> 10 µM
CCCc1ccc(S(=O)(=O)NC2CCN(c3ccnc(Nc4ccc(F)cc4)n3)C2)cc1 (stereo not shown) [GSK1379715],Kd,[7],> 10 µM
CCn1c(-c2ccccn2)nc2cnccc21 [SB-736398],Kd,[7],> 10 µM
Cc1ccc(-c2cc(-c3c[nH]nc3-c3ccccn3)ccn2)cc1 [GW684088],Kd,[8],0.061 µM
Cc1ccc(NC(=O)Nc2cc(C(C)(C)C)nn2-c2ccccc2)cc1 [GSK1014915],Kd,[9],0.37 µM
NC(=O)c1nnc2ccccc2c1N,Kd,[10],> 10 µM
same,Kd,[11],0.43 µM
COc1ccc2nc(-c3cccc(C)n3)nc(Nc3ccncc3)c2c1 [GSK204919],Kd,[12],0.52 µM
Cc1cccc(-c2nc(C)cc(Nc3ccncc3)n2)n1 [GSK257997],Kd,[12],0.58 µM
Fc1cc(Cl)ccc1Nc1ccnc2cc(I)ccc12 [GW551191],Kd,[13],> 10 µM
Nc1ncnc2[nH]c(-c3ccccc3)nc12 [AH5015],Kd,[14],> 10 µM
O=C1NC(=O)C(N2CCc3ccccc32)=C1c1ccccc1Cl [SB-373598],Kd,[14],> 10 µM
CS(=O)(=O)c1ccc(-c2c(-c3ncn[nH]3)sc(N3CCOCC3)c2C#N)cc1,Kd,[15],> 10 µM
CSc1nn2c(=O)cc(N3CCOCC3)nc2n1Cc1cccc(C(F)(F)F)c1C [GSK2363608],Kd,[16],> 10 µM
COc1cc2ncn(-c3cc(OCC4CCCO4)c(C(N)=O)s3)c2cc1OC (stereo not shown) [GSK204607],Kd,[17],0.5 µM
CC(C)(C)c1ccc(C(=O)Nc2cn3cc(Cl)ccc3n2)cc1,Kd,[18],> 10 µM
